Experimental data as given in PubChem BioAssay (Tox21).
“And” between values parts separate entries of the source, which are not always exact repeats. Identical values can stand only once. Inconclusive results are not listed. A call without a number means that no potency is given here. A structure can be active in one record and inactive in another. The source made the active and inactive calls. Unless noted, calls follow the shape of the full dose curve.

Experiments:
[1] = Nuclear factor erythroid 2-related factor 2/antioxidant responsive element (Nrf2/ARE) small molecule agonists: qHTS cell viability counter screen in human keratinocytes (AID 1919968; active = well fitted curve in the direction sought with a large enough effect in the repeat runs; an effect the other way counts as inactive or inconclusive; also: nearly all actives have a fitted effect of over 55% in size; also: potency is read from the fitted curve at half-maximal effect)
In short: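 HaCaT ARE reporter line, 1,500 cells/well; 5 h settle, 37 C/5% CO2; cpd in DMSO pinned; 23 h exposure; CellTiter-Fluor, 1 h; fluorescence.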

[2] = Nuclear factor erythroid 2-related factor 2/antioxidant responsive element (Nrf2/ARE) small molecule agonists: luciferase reporter gene qHTS assay in human keratinocytes (AID 1919969); also: nearly all actives have a fitted effect of over 35% in size; also: potency is read from the fitted curve at half-maximal effect
[3] = biological target: Gonadotropin-releasing hormone receptor (Homo sapiens) (UniProt P30968); assay: Human gonadotropin-releasing hormone receptor (GnRHR) small molecule agonists, calcium flux assay in GnRHR-HEK293 cells (AID 1920063); also: nearly all actives have a fitted effect of over 35% in size
In short: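 GnRHR-HEK293, 1500 cells/well, 18 h 37 C/5% CO2; Ca dye 1 h 37 C; cpd pinned (DMSO), agonist mode; kinetic FL 480/540, 3 min, 1 s reads; 15 conc, n=3.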

[4] = biological target: KiSS-1 receptor (Homo sapiens) (UniProt Q969F8); assay: Human kisspeptin (KISS1R) small molecule agonists, calcium flux assay in KISS1R-HEK293 cells (AID 1920064; active = well fitted curve in the direction sought with a large enough effect in the repeat runs; an effect the other way counts as inactive or inconclusive)
In short: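 Stable human KISS1R HEK293 line; 18 h plating, 37 C/5% CO2; calcium dye 1 h 37 C; compound pin transfer; kinetic fluorescence Ex/Em 480/540, 3 min.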

[5] = p53 small molecule agonists, cell-based qHTS assay with human liver microsomes: qHTS cell viability counter screen (AID 1963579); also: nearly all actives have a fitted effect of over 45% in size; also: potency is read from the fitted curve at half-maximal effect
In short: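 Viability of p53RE-bla cells is measured as CellTiter-Glo luminescence following a 16 h, 37 C incubation with compound, liver microsomes from human donors and NADPH.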

[6] = p53 small molecule agonists, cell-based qHTS assay: qHTS cell viability counter screen (AID 1963581); also: nearly all actives have a fitted effect of over 45% in size; also: potency is read from the fitted curve at half-maximal effect
In short: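 HCT-116 p53RE-bla cells, 4,000/well, plated 5 h before compound pin transfer; 16 h at 37 C; bla substrate 2 h RT; then CellTiter-Glo, 30 min RT, luminescence.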

[7] = biological target: 5-hydroxytryptamine receptor 2A (Homo sapiens) (UniProt P28223); assay: 5-hydroxytryptamine receptor 2A (HTR2A) small molecule antagonists, cell-based qHTS assay (AID 1963586); also: nearly all actives have a fitted effect of over 45% in size
In short: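 Antagonist-mode intracellular calcium assay: DOI (4 nM) added after 5 min compound pre-incubation at room temperature to dye-loaded HTR2A-CHO cells. Fluorescence followed for 3 min, sampled every second.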

[8] = biological target: 5-hydroxytryptamine receptor 2A (Homo sapiens) (UniProt P28223); assay: 5-hydroxytryptamine receptor 2A (HTR2A) small molecule agonists, cell-based qHTS assay (AID 1963587); also: nearly all actives have a fitted effect of over 30% in size
In short: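 HTR2A-CHO cells, plated 18 h at 37 C/5% CO2, dye-loaded 1 h at 37 C; compounds in DMSO added by pin tool (agonist mode). Intracellular calcium flux read as kinetic fluorescence on FDSS over 2 min at 1 s intervals.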

[9] = biological target: Muscarinic acetylcholine receptor M1 (Homo sapiens) (UniProt P11229); assay: Cholinergic receptor muscarinic 1 (CHRM1) small molecule agonists, cell-based qHTS assay (AID 1963589); also: nearly all actives have a fitted effect of over 35% in size
In short: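 Human M1 in stable CHO line; 18 h plating, 1 h dye load 37 C; cpd added (agonist mode); Ca2+ fluorescence kinetic read, 1 s intervals; 15 conc, 3 runs.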

[10] = biological target: Beta-2 adrenergic receptor (Homo sapiens) (UniProt P07550); assay: Adrenergic beta2 receptor (ADRB2) small molecule antagonists, cell-based qHTS assay (AID 1963592); also: series mostly up to about 92 µM; nearly all actives have a fitted effect of over 50% in size
In short: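 Cells (CHO, stable ADRB2 overexpression) incubated 18-20hr at 37C; compounds added from DMSO; agonist mix (1nM isoproterenol, 100uM IBMX, 25uM Ro-20-1724) added; 0.5hr RT; d2-cAMP and anti-cAMP-cryptate added; 1hr RT; 665/615 nm read.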

[11] = biological target: D(2) dopamine receptor (Homo sapiens) (UniProt P14416); assay: Dopamine D2 receptor (DRD2) small molecule agonists, cell-based qHTS assay (AID 1963594); also: nearly all actives have a fitted effect of over 35% in size
In short: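 HEK293 cells stably expressing DRD2 were cultured 24 h at 37 C, then given Ro20-1724 (0.1 mM final) and compounds for 10 min at room temperature. NKH477 (200nM) was then added for 30 min. cAMP was read by HTRF.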

[12] = biological target: D(2) dopamine receptor (Homo sapiens) (UniProt P14416); assay: Dopamine D2 receptor (DRD2) small molecule antagonists, cell-based qHTS assay (AID 1963595; active = well fitted inhibition curve with a large enough effect in the signal ratio in the repeat runs, with a control signal flat; the % refers to the signal ratio; also: potency is read from the fitted curve at half-maximal effect)
In short: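 HEK293 cells stably expressing DRD2, preincubated with 0.1 mM Ro20-1724 and compounds 10 min, were stimulated with 200 nM NKH477 plus 12 nM quinpirole for 30 min at room temperature; cAMP measured by HTRF (665/620 nm).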

[13] = p53 small molecule agonists, cell-based qHTS assay with human liver microsomes (AID 1963577);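 also: p53 response element beta-lactamase reporter cells with liver microsomes plus NADPH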
In short: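 HLM-supplemented p53RE-bla reporter assay: 16 h compound exposure at 37 C, microsomes and NADPH each 0.5 mg/mL final, read by fluorescence intensity.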

[14] = p53 small molecule agonists, cell-based qHTS assay with rat liver microsomes (AID 1963578)
In short: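 Quantitative HTS of the Tox21 10K library: p53RE-bla cells, rat liver microsomes plus NADPH at 0.5 mg/mL final each, 16 h at 37 C, beta-lactamase fluorescence detection.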

[15] = p53 small molecule agonists, cell-based qHTS assay with rat liver microsomes: qHTS cell viability counter screen (AID 1963580); also: nearly all actives have a fitted effect of over 45% in size
In short: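 In HCT-116 cells carrying a p53 response element-bla reporter, compounds were metabolically activated in situ by rat liver microsomes with NADPH over 16 h. Cell ATP content then served as the cytotoxicity measure.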

[16] = p53 small molecule agonists, cell-based qHTS assay (AID 1963582; active = well fitted activation curve with a large enough effect in the signal ratio in the repeat runs, not every such curve was filed as active; the % refers to the signal ratio)
In short: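 Reporter line: p53RE-bla. Pre-incubation 5 h, 37 C, 5% CO2; compound (DMSO, pin tool) 16 h, 37 C; B/G FRET substrate 2 h RT; fluorescence intensity read.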

[17] = biological target: Muscarinic acetylcholine receptor M1 (Homo sapiens) (UniProt P11229); assay: Cholinergic receptor muscarinic 1 (CHRM1) small molecule antagonists, cell-based qHTS assay (AID 1963588); also: nearly all actives have a fitted effect of over 40% in size; also: potency is read from the fitted curve at half-maximal effect
In short: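 CHRM1-CHO calcium-flux assay, antagonist mode. Cells were seeded 18 h, dye-loaded 1 h at 37 C and given compound for 5 min at RT, then acetylcholine was added at 50nM. FDSS fluorescence was read 3 min; 15 concentrations, three runs.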

[18] = cAMP Responsive Elements (CRE) small molecule agonists, cell-based qHTS assay (AID 1963590)
In short: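 HEK 293T CRE-bla, 2,000 cells/well, 18 h preincubation 37 C/5% CO2; cpds (DMSO) pinned, 3 h; LiveBLAzer B/G FRET substrate, 2 h RT.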

[19] = cAMP Responsive Elements (CRE) small molecule antagonists, cell-based qHTS assay (AID 1963591; active = well fitted inhibition curve with a large enough effect in the signal ratio in the repeat runs, not every such curve was filed as active; the % refers to the signal ratio)
In short: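 Beta-lactamase reporter read by FRET substrate (LiveBLAzer B/G) after 2 h at room temperature. CRE-bla HEK293T cells had received compound plus 0.25 uM (final) NKH477 for 3 h at 37 °C.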

[20] = biological target: Beta-2 adrenergic receptor (Homo sapiens) (UniProt P07550); assay: Adrenergic beta2 receptor (ADRB2) small molecule agonists, cell-based qHTS assay (AID 1963593);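 also: CHO cells stably overexpressing human ADRB2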
In short: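 CHO cells stably over-expressing ADRB2 were plated overnight at 37C, then dosed with compounds plus a stimulation mix containing 100uM IBMX and 25uM Ro-20-1724 for 0.5hr at room temperature. cAMP was measured by HTRF competition, 1hr.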

Sequence of D(2) dopamine receptor (Homo sapiens) (P14416 whole entry, looked up): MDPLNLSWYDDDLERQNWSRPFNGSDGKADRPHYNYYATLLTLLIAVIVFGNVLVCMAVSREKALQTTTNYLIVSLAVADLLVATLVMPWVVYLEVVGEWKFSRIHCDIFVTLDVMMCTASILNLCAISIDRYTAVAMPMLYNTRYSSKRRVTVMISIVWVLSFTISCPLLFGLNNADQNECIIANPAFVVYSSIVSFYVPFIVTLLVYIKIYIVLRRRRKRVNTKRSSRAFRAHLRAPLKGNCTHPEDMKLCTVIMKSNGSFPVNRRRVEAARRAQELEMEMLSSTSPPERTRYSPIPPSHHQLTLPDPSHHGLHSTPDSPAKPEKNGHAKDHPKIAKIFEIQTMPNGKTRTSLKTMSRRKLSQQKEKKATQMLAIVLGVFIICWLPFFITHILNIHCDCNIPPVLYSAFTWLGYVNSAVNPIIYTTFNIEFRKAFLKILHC
Sequence of 5-hydroxytryptamine receptor 2A (Homo sapiens) (P28223 whole entry, looked up): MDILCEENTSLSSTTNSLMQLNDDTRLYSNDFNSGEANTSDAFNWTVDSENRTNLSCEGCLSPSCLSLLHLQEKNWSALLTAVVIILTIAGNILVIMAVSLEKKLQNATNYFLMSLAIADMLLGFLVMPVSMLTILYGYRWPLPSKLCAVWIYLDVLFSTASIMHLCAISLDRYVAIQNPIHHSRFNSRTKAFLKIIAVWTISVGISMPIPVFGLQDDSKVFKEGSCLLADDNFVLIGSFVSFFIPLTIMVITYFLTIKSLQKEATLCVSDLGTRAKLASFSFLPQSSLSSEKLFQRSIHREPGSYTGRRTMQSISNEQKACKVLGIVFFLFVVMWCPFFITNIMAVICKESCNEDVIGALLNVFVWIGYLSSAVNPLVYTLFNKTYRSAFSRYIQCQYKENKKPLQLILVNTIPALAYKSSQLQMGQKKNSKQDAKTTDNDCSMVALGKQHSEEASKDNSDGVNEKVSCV
Sequence of Muscarinic acetylcholine receptor M1 (Homo sapiens) (P11229 whole entry, looked up): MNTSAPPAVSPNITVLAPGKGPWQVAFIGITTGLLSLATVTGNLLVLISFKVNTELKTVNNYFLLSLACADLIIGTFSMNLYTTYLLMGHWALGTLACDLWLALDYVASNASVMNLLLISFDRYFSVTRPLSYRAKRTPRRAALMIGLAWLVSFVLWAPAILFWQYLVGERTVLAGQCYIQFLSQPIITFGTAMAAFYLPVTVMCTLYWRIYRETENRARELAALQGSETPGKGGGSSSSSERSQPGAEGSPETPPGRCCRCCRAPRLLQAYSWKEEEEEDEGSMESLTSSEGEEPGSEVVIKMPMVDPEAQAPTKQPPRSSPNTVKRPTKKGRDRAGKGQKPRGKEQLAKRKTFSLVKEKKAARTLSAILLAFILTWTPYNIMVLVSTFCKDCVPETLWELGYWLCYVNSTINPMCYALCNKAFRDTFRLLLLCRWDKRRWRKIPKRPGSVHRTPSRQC
Sequence of Beta-2 adrenergic receptor (Homo sapiens) (P07550 whole entry, looked up): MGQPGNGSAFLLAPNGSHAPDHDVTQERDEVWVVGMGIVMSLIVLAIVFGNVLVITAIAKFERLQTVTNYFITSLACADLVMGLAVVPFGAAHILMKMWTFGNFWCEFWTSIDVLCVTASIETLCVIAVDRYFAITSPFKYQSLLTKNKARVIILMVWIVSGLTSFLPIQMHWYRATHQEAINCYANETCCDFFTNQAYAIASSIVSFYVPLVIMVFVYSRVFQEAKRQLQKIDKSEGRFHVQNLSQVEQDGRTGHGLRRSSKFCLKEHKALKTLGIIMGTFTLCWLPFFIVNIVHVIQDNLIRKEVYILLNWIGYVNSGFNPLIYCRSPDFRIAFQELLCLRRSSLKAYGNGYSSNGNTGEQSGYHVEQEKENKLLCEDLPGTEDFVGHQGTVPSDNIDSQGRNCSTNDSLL
Sequence of KiSS-1 receptor (Homo sapiens) (Q969F8 whole entry, looked up): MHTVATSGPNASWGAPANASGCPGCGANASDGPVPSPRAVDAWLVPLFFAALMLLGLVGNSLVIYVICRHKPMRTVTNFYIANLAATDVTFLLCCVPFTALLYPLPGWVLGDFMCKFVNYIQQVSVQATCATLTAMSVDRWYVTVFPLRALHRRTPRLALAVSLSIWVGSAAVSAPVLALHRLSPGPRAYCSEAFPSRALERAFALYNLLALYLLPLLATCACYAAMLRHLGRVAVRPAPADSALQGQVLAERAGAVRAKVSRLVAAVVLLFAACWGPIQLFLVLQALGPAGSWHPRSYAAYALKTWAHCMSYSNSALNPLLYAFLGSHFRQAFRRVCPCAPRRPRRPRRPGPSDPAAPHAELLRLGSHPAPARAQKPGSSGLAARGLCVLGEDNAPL
Sequence of Gonadotropin-releasing hormone receptor (Homo sapiens) (P30968 whole entry, looked up): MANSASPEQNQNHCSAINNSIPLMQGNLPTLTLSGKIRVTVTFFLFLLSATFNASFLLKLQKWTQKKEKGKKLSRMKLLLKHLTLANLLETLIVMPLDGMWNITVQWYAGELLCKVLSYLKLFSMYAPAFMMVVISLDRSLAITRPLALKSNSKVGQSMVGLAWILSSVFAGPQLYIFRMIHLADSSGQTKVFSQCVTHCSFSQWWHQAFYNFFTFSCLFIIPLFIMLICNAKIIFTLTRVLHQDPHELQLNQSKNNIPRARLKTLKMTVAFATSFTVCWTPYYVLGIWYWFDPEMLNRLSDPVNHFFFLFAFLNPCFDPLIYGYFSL

Structure (SMILES)	Potency [1]	Potency [2]	Potency [3]	Potency [4]	Potency [5]	Potency [6]	Potency [7]	Potency [8]	Potency [9]	Potency [10]	Potency [11]	Potency [12]	Potency [13]	Potency [14]	Potency [15]	Potency [16]	Potency [17]	Potency [18]	Potency [19]	Potency [20]
CCCCCCCC[N+](C)(CCCCCCCC)CCCCCCCC	5.44 µM (active) and 6.87 µM (active) and 15.4 µM (active)	inactive	inactive	inactive	5.75 µM (active) and 6.47 µM (active) and 25.7 µM (active)	9.11 µM (active) and 2.58 µM (active) and 20.4 µM (active)	inactive	inactive	inactive	inactive	inactive	54.4 µM (active) and inactive and 17.2 µM (active)								
N#Cc1ccccn1	inactive	63.7 µM (active) and inactive	inactive	inactive	inactive	inactive	inactive	inactive	inactive	inactive	inactive	inactive	inactive	inactive	inactive	inactive	inactive	inactive	inactive	inactive
c1ccc2sc(SNC3CCCCC3)nc2c1	inactive	53.9 µM (active) and 61.1 µM (active)	inactive	inactive	inactive	inactive	inactive	inactive		inactive	inactive	inactive			inactive			inactive	inactive	inactive
CCCCn1cc[n+](C)c1C	inactive	inactive	inactive	inactive	inactive	inactive	inactive	inactive		inactive	inactive	inactive			inactive		inactive	inactive	inactive	inactive
OCCN(CCO)CCO	inactive	inactive	inactive	inactive	inactive	inactive		inactive	inactive		inactive	inactive			inactive		inactive	inactive	inactive	inactive
CCc1cccc(CC)c1N(COC)C(=O)CCl	inactive	47 µM (active) and 54.5 µM (active)	inactive	inactive	inactive	inactive	inactive	inactive	inactive	inactive	inactive				inactive		inactive			
O=[N+]([O-])c1cccc(O)c1	inactive	inactive	inactive	inactive	inactive	inactive	inactive	inactive	inactive	inactive	inactive	inactive	inactive	inactive	inactive	inactive	inactive	inactive	inactive	
CCOc1cc(C=O)ccc1O	inactive	inactive	inactive	inactive	inactive	inactive	inactive	inactive	inactive	inactive		inactive	inactive	inactive	inactive	inactive	inactive	inactive	inactive	
c1ccc2c(c1)Oc1ccccc1O2	inactive	inactive	inactive	inactive	inactive	inactive	inactive	inactive	inactive	inactive		inactive	inactive	inactive	inactive	inactive	inactive	inactive	inactive	inactive
COc1nc(C)nc(NC(=O)NS(=O)(=O)c2ccccc2Cl)n1	inactive	inactive	inactive	inactive	inactive	inactive		inactive		inactive	inactive	inactive	inactive	inactive	inactive	inactive	inactive	inactive	inactive	
O=C(Nc1ccc(Br)cc1)c1cc(Br)cc(Br)c1O	6.09 µM (active) and 6.11 µM (active) and 7.5 µM (active)	54.3 µM (active) and 10.9 µM (active) and 13.3 µM (active)	inactive	inactive	inactive	inactive and 3.97 µM (active)				inactive	inactive	inactive	inactive	inactive	inactive	inactive			inactive	inactive
CC1CN1 (configuration not stated)	inactive	inactive	inactive	inactive	inactive	inactive	inactive	inactive	inactive	inactive	inactive	inactive	inactive	inactive	inactive	inactive		inactive	inactive	
C[C@]12CCC(=O)C=C1CC[C@@H]1[C@@H]2CC[C@@]2(C)[C@H]1CC[C@]2(C)O	inactive	inactive	inactive	inactive	inactive	inactive				inactive		inactive	inactive	inactive	inactive	inactive		inactive		inactive
Cc1ccc(N)cc1N	inactive	26.6 µM (active) and 30.6 µM (active)	inactive	inactive	inactive	inactive	inactive	inactive	inactive		inactive	inactive	inactive	inactive	inactive	inactive	inactive	inactive	inactive	
CC(C#N)CCC#N (configuration not stated)	inactive	inactive	inactive	inactive	inactive	inactive	inactive	inactive	inactive	inactive	inactive	inactive	inactive	inactive	inactive		inactive	inactive	inactive	
Cc1cc(-c2cc(C)c(N)c(C)c2)cc(C)c1N	inactive	inactive	inactive	inactive	inactive	inactive		inactive	inactive		inactive	inactive	inactive	inactive	inactive		2.11 µM (active) and inactive		inactive	
